Myeloid diff MLP: induction of myeloid progenitor differentiation, primary screen, cell-based, flow cytometry, MLPCN library; calls only at 10 µM; actives 1% (n = 360,000); ER-HoxA9 myeloid progenitors, lysozyme-GFP differentiation;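 active means normalized GFP-positive differentiation at or above the plate's own cutoff, the solvent-only control mean plus 3 SD; inconclusive means no clear call, values can overlap the other calls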;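 further: cells exposed to compound for four days before flow analysis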
ABCB6 inh 2: ABCB6 transporter inhibitors, primary screen, K562-ABCB6 cells, flow cytometry, MLPCN library | fluorescence ratio to DMSO, % at 10 µM | AID 602162, 2011 | actives 0.19% (n = 360,000) | K562-ABCB6 porphyrin accumulation, 1 h; stronger effect = lower value;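 active means fluorescence ratio to DMSO below 75%, the collection mean minus 3 SD; inconclusive means too few cells collected in the well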;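 further: signal is porphyrin accumulated inside mitochondria; lower ratio means ABCB6 inhibition with less porphyrin fluorescence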
Granule exo inh: LAMP-1 surface exposure blockers, TALL-104 cells – cell-based, flow cytometry, MLPCN library, primary screen; inhibition, % at 10 µM; TALL-104 LAMP-1 surface exposure; cells stimulated with thapsigargin and PMA; AID 651702, 2012; actives 0.66% (n = 360,000);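 active means inhibition above about 55%, limit read from the data; inconclusive means no clear call, values can overlap the other calls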
Large screens that a line does not name were inactive. Shown are actives, neighbours in structure and some others; about 1.8% of the full set was active somewhere.

Cc1c(C(=O)O)sc2nc3n(c(=O)c12)CCCCC3	none
CCN(CC(=O)Nc1c(F)cccc1F)C(=O)C1CC(=O)N(CCc2ccc(OC)c(OC)c2)C1 (centres undefined)	none
O=C([C@@H]1CCCN1C1=NS(=O)(=O)c2ccccc21)N1CCN(c2ccccc2)CC1	none
CC(C)(C)S(=O)N1Cc2cc(=O)n(Cc3ccccc3)c(CCO)c2[C@H]1CCO (some centres undefined)	none
O=S(=O)(/N=C(/Nc1ccccn1)c1ccc(Cl)cc1)c1ccc(Cl)cc1	none
O=C(O)CSc1cc(C(=O)c2cc(F)ccc2O)cn2c(=O)c3c(-c4ccccc4)csc3nc12	none
Cc1cc(NC(=O)CSc2nc3c(c(=O)n2C)SCC3)no1	none
CN(C)S(=O)(=O)c1ccc(N=Cc2c(C(F)(F)F)[nH]n(C)c2=O)cc1	Myeloid diff MLP active
Cc1csc(C(C)N(C)C(=O)c2ccc(OC3CCN(Cc4ccccn4)CC3)cc2)n1 (centres undefined)	none
CC(=O)c1ccc(N(C(=O)CNC(=O)c2ccco2)C(C(=O)NC2CCCC2)c2ccncc2)cc1 (centres undefined)	none
CCc1ccc(/C=N/NC(=O)c2cc(-c3cccc([N+](=O)[O-])c3)n[nH]2)cc1	Granule exo inh 76
CCCCCCCCN1C(=O)[C@H](CC(=O)N2CCN(C(=O)C3CC3)CC2)C[C@@]2(C(=O)OC)CCCCC=C12	none
Cc1nn(-c2ccccc2)c(N)c1Sc1cccc([N+](=O)[O-])c1	none
Cc1cc2c(SCc3ccccc3Cl)nc(N)nc2nc1C	Myeloid diff MLP active
O=Cc1cc2ccccc2nc1SCCCF	Myeloid diff MLP active, Granule exo inh 59
Cc1sc2nc(SCC(=O)c3cccs3)n(Cc3ccco3)c(=O)c2c1C	Myeloid diff MLP active
O=C(Nc1ccc2c(c1)CCCN2C(=O)c1cccs1)c1ccccc1	Myeloid diff MLP active
CN(C)S(=O)(=O)c1ccc(S(=O)(=O)N2CCCC(C(=O)NC3CCCC3)C2)cc1 (centres undefined)	none (no result: Myeloid diff MLP)
N#CCCN(C(=O)COc1ccc(Cl)cc1Cl)c1ccccc1	none
O=C(CN1C(=O)c2ccccc2C1=O)N1CCCCC1	none
O=C(CSc1nc(=O)n2ccccc2n1)N1CCN(c2ccccc2)CC1	none
CCN(CC)Cc1c(NC(=O)c2ccccc2)sc(C)c1C	none
COc1ccc(C(=O)COC(=O)CCN2C(=O)C3CC=CCC3C2=O)c(OC)c1 (centres undefined)	none
COc1ccc(NC(=O)CSc2ccc(C)cc2)cc1	none
Cc1ccc(-n2nnnc2CNC(=O)c2ccc(Br)o2)cc1C	none
COCCNC(=O)C1(C)CCCN(CC(=O)c2ccc(OC)cc2)C1 (centres undefined)	none
Cc1cc(/C=N\NC(=O)CC(=O)NC2CCCCC2)c(C)n1-c1ccc(Cl)c(Cl)c1	Myeloid diff MLP active
COc1cccc(/C=C2\N=C(C3CCCCC3)OC2=O)c1OC	Granule exo inh 60
COc1ccc(NS(=O)(=O)c2cc([N+](=O)[O-])ccc2N/N=C/c2c(C)[nH]c3ccccc23)cc1	Myeloid diff MLP active
Cc1ccc(O)c(C(=O)c2cc(C#N)c(=O)n(-c3c(C)n(C)n(-c4ccccc4)c3=O)c2)c1	Myeloid diff MLP active
O=C(CN1CCOCC1)Nc1cc(C(F)(F)F)ccc1Cl	none
C/C(=N/NC(=O)c1ccc(Cl)s1)c1ccc(NC(=O)COc2ccc(Cl)cc2)cc1	ABCB6 inh 2 53
C/C(=N/NC(N)=S)c1cc2ccc(O)cc2oc1=O	Myeloid diff MLP active
CCCS(=O)(=O)NC(=O)C1(C)CCCN(C(=O)c2cc(C)n(C(C)(C)C)n2)C1 (centres undefined)	none
Cc1cc([N+](=O)[O-])ccc1NC(=O)CN1C2CCC1CC(NC(=O)NC13CC4CC(CC(C4)C1)C3)C2 (centres undefined)	Myeloid diff MLP active
COC(=O)c1ccccc1-c1ccc(/C=N/NC(=O)c2cc3ccccc3o2)o1	none
Cc1c(OCc2ccccc2)c(=O)ccn1Cc1ccccc1	none
Oc1ccccc1-c1nnc(COc2ccc(Cl)cc2Cl)o1	Myeloid diff MLP active
CCc1nc2c(OCc3ccc(C(=O)N(C)C)cc3)cccn2c1N(C)C(=O)c1ccc(C)cc1	none
COC(=O)CCCC(=O)NCC1(N(C)Cc2ccccc2)Cc2ccccc2C1	none
CCCS(=O)(=O)NC(=O)C1(C)CCN(C(=O)c2cccc(OC(F)(F)F)c2)C1 (centres undefined)	none
COCC(=O)N1C[C@H](C)[C@H](OC)CN(C)C(=O)c2cc(NC(=O)Nc3cccc(F)c3)ccc2OC[C@@H]1C	none (no result: ABCB6 inh 2)
COc1ccc(S(=O)(=O)Nc2ccccc2)cc1	none
O=C(CC(O)c1ccccc1)Nc1ccccn1 (centres undefined)	none

Screening results from PubChem.
